Source: PubChem (several laboratories)
L major viab = Leishmania major promastigote growth inhibition, primary screen | Leishmania major promastigotes, resazurin fluorescence viability | inhibition, % at 10 µM | 200,000 compounds, 9% hits | AID 1063, 2008; in the data active means inhibition above about 50%;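 further: promastigotes grown with compound for 44 hours at 28 °C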
ROMK primary = ROMK potassium channel modulators, primary screen, cell-based, thallium flux, MLSMR library; AID 1918, 2009; Tet-inducible ROMK, thallium flux fluorescence; actives lie on both sides; 130,000 compounds, 2% hits; ATP-sensitive inward rectifier potassium channel 1 (Homo sapiens), P48048; B-score at 10 µM;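 active means signal ratio slope over the read window, or its plate-corrected B-score, at least 3 SD from the plate mean, either direction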;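 further: B-score of the F/F0 ratio slope over 7 to 12 s after thallium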
Insulin prom up = insulin promoter activators in MIN6 cells, imaging, high-content screening, mouse beta cells. AID 1625, 2009. 190,000 compounds, 0.3% hits. z-score at 5 µM. MIN6 insulin promoter-GFP reporter; hits give high values;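 active means z-score above 3 at 5 µM with at least 500 cells counted in the well; inconclusive means wells under 500 cells, flagged as cytotoxic or low count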
Insulin prom inh = inhibitors of insulin promoter-driven GFP, primary screen, imaging, TRM-6 cells (human fetal islet line), eGFP reporter, cell count. reporter expression induced with tamoxifen. inhibition, % at 2 µM. 130,000 compounds, 0.9% hits. AID 1273, 2008;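 active means inhibition above the mean plus 3 SD, with well images judged a real hit on visual review, cut at about 60% in these data, passing the limit was not always enough; inconclusive means inhibition over the cutoff but images rejected on review; inactive means inhibition not above the cutoff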
WT yeast gro inh = growth inhibition of WT strain, primary screen, mitochondrial fusion inhibitor project, WT and mutant strains, chemical genetic; mitochondrial fusion phenotypic screen; 190,000 compounds, 2.1% hits; inhibition, % at 10 µM; in the data active means inhibition above about 58%; tested in S. cerevisiae
Cl transport mod = KCC2 cotransporter modulators, thallium flux, primary screen, cell-based, HEK293 KCC2, FluoZin-2 fluorescence, MLSMR; KCC2 cells, thallium flux FluoZin-2 fluorescence; 190,000 compounds, 2.2% hits; B-score of Tl+ flux slope (higher = more flux/activation; lower = inhibition) at 10 µM; Solute carrier family 12 member 5 (Homo sapiens), Q9H2X9;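 active means thallium flux slope and its plate-corrected score both differing from the plate sample mean at a set confidence after two filtering rounds, in either direction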;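 further: slope of fluorescence scaled to starting intensity during 10 to 20 s after thallium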
Target sequence (Q9H2X9 whole entry, looked up): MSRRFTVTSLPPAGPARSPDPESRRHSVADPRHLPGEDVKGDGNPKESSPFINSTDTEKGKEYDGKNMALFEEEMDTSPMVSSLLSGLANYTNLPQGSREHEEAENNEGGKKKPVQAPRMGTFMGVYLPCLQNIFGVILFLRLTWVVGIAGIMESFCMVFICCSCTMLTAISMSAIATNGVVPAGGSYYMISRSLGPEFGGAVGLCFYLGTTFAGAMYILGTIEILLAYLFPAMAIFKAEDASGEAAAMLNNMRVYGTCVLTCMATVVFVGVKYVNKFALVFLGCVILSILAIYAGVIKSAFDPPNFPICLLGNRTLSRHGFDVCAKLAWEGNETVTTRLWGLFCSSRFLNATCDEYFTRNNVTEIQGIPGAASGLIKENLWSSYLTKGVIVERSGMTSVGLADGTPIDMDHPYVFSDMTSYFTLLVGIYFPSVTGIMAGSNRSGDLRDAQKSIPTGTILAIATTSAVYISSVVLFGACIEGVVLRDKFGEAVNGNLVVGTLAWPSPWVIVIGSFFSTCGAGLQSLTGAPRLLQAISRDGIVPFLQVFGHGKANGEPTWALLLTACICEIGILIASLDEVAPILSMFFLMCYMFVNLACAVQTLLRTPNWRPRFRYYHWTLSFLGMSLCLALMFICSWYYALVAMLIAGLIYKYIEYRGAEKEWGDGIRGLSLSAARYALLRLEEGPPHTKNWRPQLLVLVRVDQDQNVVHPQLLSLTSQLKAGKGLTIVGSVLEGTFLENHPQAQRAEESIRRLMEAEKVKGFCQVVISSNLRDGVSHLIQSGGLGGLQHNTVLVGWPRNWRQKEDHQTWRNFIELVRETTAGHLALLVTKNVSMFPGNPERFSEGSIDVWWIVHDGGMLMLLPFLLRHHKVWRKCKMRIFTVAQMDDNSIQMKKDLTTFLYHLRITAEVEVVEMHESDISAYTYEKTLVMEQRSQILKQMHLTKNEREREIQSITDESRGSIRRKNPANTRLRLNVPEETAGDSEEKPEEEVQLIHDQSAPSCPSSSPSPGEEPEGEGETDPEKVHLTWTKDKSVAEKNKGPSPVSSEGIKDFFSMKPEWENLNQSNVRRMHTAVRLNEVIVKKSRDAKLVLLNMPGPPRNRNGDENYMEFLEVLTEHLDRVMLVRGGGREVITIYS
* = called active by the depositor; ? = inconclusive; · = no result shown. A selection: hits, their analogues and other compounds. The true share with any hit is near 12%.

SMILES	L major viab	ROMK primary	Insulin prom up	Insulin prom inh	WT yeast gro inh	Cl transport mod
COc1ccc(-c2cc(C#N)nc(N3CCNCC3)n2)cc1	100*	-2.4	·	11	-5	-0.68
Cc1ccc([N+](=O)[O-])cc1NC(=S)NC(=O)CC(C)(C)C	4	·	-0.74	47	68*	·
Cn1cc(C(N)=O)c2ccccc21	-7	0.12	1.5	·	4	-0.81
O=C(Nc1ccc2c(c1)nc1n2CCN(Cc2ccccc2)C1)c1cccs1	48	-0.19	0.12	-31	63*	·
Cc1cccc(CN2CCc3c(OCC(=O)N4CCCc5ccccc54)cccc3C2=O)c1	28	·	0.3	·	3	-1.8
CCCCCCOC(=O)c1ccc(NC(=O)c2cc(OC)c(OC)c(OC)c2Br)cc1	-2	0.46	0.4	62	32	0.62
CC(C)CC(NC(=O)c1cccc(Cl)c1)C(=O)O (stereo not drawn)	15	0.72	-0.42	·	-3	-0.16
Cc1nc(C)c(-c2csc(Nc3ccc(F)cc3)n2)s1	39	-0.5	-1.7	-19	73*	-0.25
O=C(Nc1ccccc1N1CCOCC1)c1ccccc1NS(=O)(=O)c1ccc(F)cc1	2	0.9	0.95	-8	9	-1.6
CCc1cccc(OCCn2ccnc2)c1	40	0.21	0.72	14	-7	0.25
Cc1cc(C)c(OCCCCCNCCO)c(C)c1	90*	-1.1	0.44	-32	-1	-0.44
O=C(N/N=C/c1ccc(-c2ccc([N+](=O)[O-])cc2)o1)[C@H]1C[C@@H]1c1ccccc1	·	·	1	·	·	1
CN(CCNC(=O)CN1CCN(Cc2ccccc2Cl)C1=O)Cc1ccccc1	59*	-1.2	-0.35	-49	-4	-0.19
COc1cc(C2NCC(c3ccc(Cl)cc3Cl)c3c2[nH]c2ccccc32)cc(OC)c1OC (stereo not drawn)	99*	-0.059	0.14	-52	82*	0.15
Cc1ccc(S(=O)(=O)N2CCN(C3CC(=O)N(Cc4ccccc4)C3=O)CC2)cc1C (stereo not drawn)	93*	·	-0.44	-13	13	-0.77
O=[N+]([O-])c1cccc(/C=N/n2cnnc2)c1O	68*	-0.15	-0.19	13	-12	0.56
CSc1nc2c(c(=O)n1-c1ccc(C)cc1)SCC2	7	·	1.3	-22	-26	0.047
OCCCCNCc1ccc(OCc2ccccc2)cc1	90*	·	-0.23	·	4	-0.67
O=C(NC(=S)NNS(=O)(=O)c1ccc(Cl)cc1)c1cccnc1	-5	0.011	-1.2	·	-5	0.36
O=S(=O)(Nc1cccc(-c2cn3cccnc3n2)c1)c1ccccc1	88*	-0.93	1.2	4	1	-0.07
COc1cccc(CNC(=O)CCC2CCCN(C(=O)c3csc(C(C)C)n3)C2)c1 (stereo not drawn)	-1	0.71	-1.3	·	-9	·
COc1ccc(C2C3=C(CCCC3=O)Nc3ccc4ncccc4c32)cc1OC (stereo not drawn)	75*	0.3	·	·	-7	-1.3
COc1ccc(CN2C3CCCC2CC(NC(=O)Nc2ccccc2)C3)cc1 (stereo not drawn)	94*	·	0.03	81*	-8	0.63
O=c1oc2ccccc2cc1-c1csc(Nc2nc3c(F)cccc3s2)n1	6	-0.024	-0.61	-20	6	1.7
Fc1ccc(CN2CCCN(Cc3nc(-c4ccc5c(c4)OCO5)no3)CC2)cc1	95*	-2	-0.19	·	24	-1.7
SMILES	L major viab	ROMK primary	Insulin prom up	Insulin prom inh	WT yeast gro inh	Cl transport mod
O=S(=O)(NCC(c1cccnc1)N1CCN(c2ccccc2)CC1)c1cc(F)ccc1F (stereo not drawn)	97*	·	-0.1	11	27	-0.59
Cc1cc(C)nc(NNC2=CC(=[N+]3CCCCC3)CC(C)(C)C2)n1	-1	·	-0.82	-50	5	-1.1
O=C(CCNC(=O)c1ccccc1Cl)Nc1nc(-c2ccccc2Cl)cs1	5	-0.82	-0.26	11	37	-2.1
COc1ccc(C)cc1S(=O)(=O)N1c2ccccc2CC1C (stereo not drawn)	100*	·	-0.28	-60	1	·
Cc1ccccc1OCC(=O)N(Cc1nc(-c2ccccc2)no1)C(C)C	-3	·	·	-27	10	0.26
CCN1CCN(c2ccc(NC(=O)CCc3c(C)nc4c(-c5ccc(F)cc5)c(C)nn4c3C)cc2)CC1	99*	-0.95	-0.68	-53	22	0.004
O=C(NCCNC(=O)c1ccc(Br)o1)c1ccc(Br)o1	-5	-0.029	·	29	12	·
CCN(CC)S(=O)(=O)c1cccc(C(=O)Nc2cc3oc4ccccc4c3cc2OC)c1	80*	·	-0.26	27	-8	-0.00042
Cc1ccnc(NC(=O)Cc2ccc([N+](=O)[O-])cc2)c1	-6	-0.12	0.2	·	1	0.63
CCOc1ccc(OCC)c(NS(=O)(=O)c2ccc3c(c2)CCN3C(=O)C2CCC2)c1	99*	·	-0.35	-471	4	-0.75
COc1ccc(-c2nnc(-c3cc4ccccc4oc3=O)o2)cc1	5	-0.35	0.02	17	-18	1.2
COC(=O)c1c(NC(=O)c2ccccc2)sc(Cc2ccccc2)c1C	-3	-0.00074	-1.1	·	68*	·
CC(C)C(=O)Nc1cccc(S(=O)(=O)c2cccc(NC(=O)C(C)C)c2)c1	66*	·	·	-488	-5	0.89
N#C/C(=C\c1ccccc1OCc1ccc(C(=O)O)cc1)c1ccccc1	8	0.38	0.09	-14	-19	-1.3
CSc1sc(C(=O)NC(=O)NCc2ccncc2)c(C)c1-c1ccon1	·	·	-0.17	·	·	-3.4
CCNc1nc(N)nc(Oc2ccc(OCCOc3ccccc3)nn2)n1	-3	·	-0.57	-12	-13	0.6
Cc1cc(C(=O)NN=C2CCCCCC2)c(C)o1	·	·	0.04	·	·	-0.12
Oc1ccccc1-c1nc2c3ccccc3c3ccccc3c2[nH]1	·	·	-0.31	·	·	0.42
COc1ccccc1OCC(=O)Nc1ccccn1	-8	·	0.35	·	9	-0.53
CC(=O)N1CCc2ccc(S(=O)(=O)N3CCN(C)CC3)cc21	53*	0.51	-0.02	-27	-1	1.5
COc1cccc(C(=O)N2CCN(Cc3ccccc3[N+](=O)[O-])CC2)c1	-6	0.45	-0.28	·	-4	-0.98
CCCC(C)C(=O)Nc1nc(C)c(-c2csc(Nc3ccc(Cl)cc3)n2)s1 (stereo not drawn)	18	·	-0.59	-27	57	-0.61
COc1ccc(-c2nnc(SCC(=O)N(Cc3ccccc3)C(C)(C)C)o2)cc1OC	57*	-2.2	-6	·	25	·
Cc1cc(C2C(C#N)=C(N)Oc3n[nH]c(C)c32)c(C)s1 (stereo not drawn)	33	·	3.4*	-29	-3	-1.7
Cc1ccc(C)c(S(=O)(=O)N(C(=O)c2ccncc2)c2ccc(OC(=O)c3ccncc3)cc2)c1	5	0.0027	-0.1	·	8	-0.7
